Measurements as given in PubChem BioAssay AID1347416 (National Center for Advancing Translational Sciences (NCATS), 2020).
In all, about 4,100 compounds went through this assay and about 1,600 (39%) were called active. About 25% were inconclusive and are not listed. This is one part of the list. Values without a mark were called inactive. Calls come from the whole dose curve; as a rule, active = well fitted inhibition curve with a large enough effect; inconclusive = small, poorly fitted or top-dose-only effect; inactive = no such curve, though single readings can be large or run the other way.

Assay: qHTS Validation assay for Inhibitors of Plasmodium falciparum Dd2 growth in vitro; note: nearly all actives have a fitted effect of over 70% in size
Conditions: P. falciparum Dd2 in RBCs, SYBR Green growth, 72 h; series mostly up to 28.7 µM; activity change, negative = inhibition: at the top concentration
How it was run: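 P. falciparum Dd2-infected red blood cells (2.5% hematocrit, 0.3% parasitemia) grown 72 h at 37 °C under 5% O2 with compounds in a titration, 29 uM to 0.5 nM final. Growth read as SYBR Green-1 fluorescence after ~16 h lysis; artesunate 300 nM as positive control.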
% is set by controls: 0 for no effect and ±100 for the full control effect; potency is the fitted concentration of half-maximal effect.

| SMILES | activity change, negative = inhibition | Potency |
| --- | --- | --- |
| c1ccc(Nc2cc3c(cn2)CN(Cc2ccsc2)CCN3)cc1 |  | 13.7 µM (active) |
| CCC(=O)N1CCc2cc(Br)cc(S(=O)(=O)N3CCCCC3CC)c21 (stereo unspecified) |  | 1.06 µM (active) |
| CCN1CCN(Cc2ccc(NC(=O)c3cc(NC(=O)c4cnn(-c5ccccc5)c4N)cc(OC)c3)cc2C(F)(F)F)CC1 |  | 2.11 µM (active) |
| CN(C)C(=O)c1ccc(OC2CCN(C(=O)c3cccs3)CC2)nc1 | -30.1% |  |
| COc1ccc(/C=N/Nc2nc(Nc3ccccc3)nc(N3CCCC3)n2)cc1[N+](=O)[O-] |  | 6.68 µM (active) |
| O=C(c1ccccc1OCC1CCCN(Cc2ccncc2F)C1)N1CCCC1 (stereo unspecified) |  | 10.6 µM (active) |
| CC(C)NC(=O)N1CCCC(Cn2c(C3CC3)nc3cccnc32)C1 (stereo unspecified) | 6.13% |  |
| CC12CC3CC(C)(C1)CC(Nc1nc(N4CCOCC4)nc4ccccc14)(C3)C2 |  | 9.44 µM (active) |
| CC(C)c1ccccc1NC(=O)CSc1nnc(COc2ccccc2Cl)o1 | 38.9% |  |
| CCOc1cc2[nH]c(=O)n(Cc3ccc(C(=O)N4CCN(c5cccc(Cl)c5)CC4)cc3)c(=O)c2cc1OCC | 23.4% |  |
| C[C@@H](c1ccccc1)N1C(=O)[C@@H]2CN(C(=O)c3cccnc3)CCN2C1=O | 37.2% [at 43.1 µM] |  |
| CN(C)c1ccc(NC(=O)Oc2ccccc2)cc1 | 11.4% |  |
| Cc1nc(N2CCC(C)CC2)c2c(C)c(C(=O)Nc3ccc(C(F)(F)F)cc3)sc2n1 |  | 7.5 µM (active) |
| O=C1Nc2ccc(-c3cccc(C(F)(F)F)c3)cc2C(=O)N2CCN(C(=O)c3ccccc3)C[C@H]12 | -28.5% |  |
| CCOC(=O)c1cccc(NC(=O)CSc2cc(=O)n(C)c3ccccc23)c1 | 9.12% |  |
| Cc1sc(NC(=O)c2ccco2)c(C(c2cccnc2)N2CCC(C)CC2)c1C (stereo unspecified) |  | 5.31 µM (active) |
| CCCCN(C)CCNC(=O)c1cc2c(-c3cccc(OC)c3)nn(C)c2s1 |  | 6.68 µM (active) |
| COc1ccc(OC)c(S(=O)(=O)NCCc2sc(C)nc2C)c1 | -7.9% |  |
| Cc1cc(N)c2cc(NC(=O)/C=C/c3ccccc3Cl)ccc2n1 |  | 1.88 µM (active) |
| CC(NCc1ccccc1)c1ccccc1O (stereo unspecified) |  | 5.31 µM (active) |
| CNC(=O)[C@@H]1C[C@H](n2cc(CN(C)C(=O)NCC3CCCCC3)nn2)CN1 | 63.7% |  |
| O=C(C1CCC1)N1CCCCCC1c1nnc(-c2ccccc2)o1 (stereo unspecified) | -20.8% |  |
| CCCCc1c(C)c(C#N)c2nc3ccccc3n2c1Nc1c(C)n(C)n(-c2ccccc2)c1=O |  | 2.66 µM (active) |

| SMILES | activity change, negative = inhibition | Potency |
| --- | --- | --- |
| Oc1cc(NCc2ccc(F)cc2)cc2cccnc12 |  | 4.73 µM (active) |
| CN(C)CCCNc1c2ccccc2nc2ccccc12 |  | 4.22 µM (active) |
| CC(=O)N1CCN([C@H]2[C@@H]3OC[C@@H](O3)[C@@H](NC(=O)Nc3ccc(F)cc3)[C@@H]2O)CC1 | 41.4% [at 43.1 µM] |  |
| CCCC(=O)Nc1sc2c(c1C(=O)Nc1ccccn1)CCCC2 | 5.63% |  |
| Cc1nn(C)cc1CN(C)C(=O)CC12CC3CC(CC(C3)C1)C2 | 21.6% |  |
| COc1ccc(CCn2c(=N)c(C(=O)NC3CCCC3)cc3c(=O)n4cccc(C)c4nc32)cc1 |  | 0.75 µM (active) |
| COc1ccc(-c2noc(-c3cccn3CC(=O)Nc3ccccc3)n2)cc1F |  | 2.37 µM (active) |
| N=c1ccn(Cc2ccc(Cl)cc2Cl)cc1 |  | 8.41 µM (active) |
| Cc1cc(=O)n2[nH]c(NC(=O)c3cccc(Cl)c3)nc2n1 | -24% |  |
| Cc1ccc(-c2nc(NC(=O)c3cc(C(C)(C)C)nn3C)sc2C)cc1Cl |  | 10.6 µM (active) |
| O=C(NCc1ccc(Cl)cc1)C1CCN(S(=O)(=O)c2cccc3nonc23)CC1 | 72.7% |  |
| O=C(NCc1ccc(F)cc1)c1c2c(nc3ccccc13)C(=O)N(C1CCCCC1)C2 | 0% |  |
| COc1cc(NC(=O)Cn2c(=O)n(CC3CCC(C(=O)NCCc4ccccc4)CC3)c(=O)c3ccccc32)cc(OC)c1 (stereo unspecified) |  | 5.96 µM (active) |
| COc1cc(OC)c(OC)cc1CN1CCc2nc(N(C)C)[nH]c(=O)c2CC1 | 3.94% |  |
| O=C1N(c2ccccc2C(F)(F)F)O[C@@]1(c1ccccc1)C1CCCC1 |  | 2.99 µM (active) |
| O=C(CNC1=NCCC1)c1ccc2c(c1)OCCO2 | 19.9% |  |
| CCc1nc2c(c(-c3ccc(O)cc3)n1)CCN(Cc1ccc(OC)cc1)CC2 |  | 6.68 µM (active) |
| COc1cc(Cl)ccc1C(=O)N1CC[C@@](C)(O)[C@@H](O)C1 | 43% |  |
| O=c1c2cc3c(cc2nc2sc(Nc4ccc(F)cc4F)nn12)OCO3 | 20.7% |  |
| COC(=O)c1cnn(-c2ccc(C(=O)Nc3cccc(C(C)=O)c3)cc2)c1N | 7.57% |  |
| COc1ccc(NC2=C(c3ccc(C(F)(F)F)cc3)C(=O)c3ccccc32)cc1 |  | 2.11 µM (active) |
| Cc1ccc(CN2COc3ccc4c(-c5ccccc5)cc(=O)oc4c3C2)cc1 |  | 0.842 µM (active) |
| Oc1ccccc1CN1CCOC[C@H]1c1ncc(-c2ccc(C(F)(F)F)cc2)[nH]1 |  | 4.85 µM (active) |
